Results on six sequences are retold here after the supplement of paper PMC6555819.

What all share (test): PBM binding z-score (relative to random genomic background probes); higher = stronger binding; sequences stand for … in GC…GCGATTGACAGCGTAGAATGAAGG
Assay [1] relates to FXR:RXRa (NR concentration 270 nM, RXRa partner concentration 90 nM). The method, boiled down: (§1)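 Antibodies against each partner of ligand-free nuclear receptor dimers (one per run) detected binding on custom Agilent 4×180K protein-binding microarrays after 1 h incubation. The double-stranded probes had 34-nt variable regions carrying direct-repeat seeds, single-nucleotide variants, half-site ablations and random human genomic background sequences. Binding z-scores, from regression-normalized fluorescence, use the random background probes as reference.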

Assay [2] deals with LXRa:RXRa (NR concentration 270 nM, RXRa partner concentration 90 nM). The method, boiled down:
as §1

The subject of assay [3] is LXRa homodimer (NR concentration 270 nM). The method, boiled down: as §1
Assay [4] relates to LXRb:RXRa (NR concentration 270 nM, RXRa partner concentration 90 nM). The method, boiled down:
as §1

The test system of assay [5] is LXRb homodimer (NR concentration 270 nM). The method, boiled down: as §1
Assay [6] deals with PPARa:RXRa (NR concentration 270 nM, RXRa partner concentration 90 nM). The method, boiled down:
as §1

The subject of assay [7] is PPARg:RXRa (NR concentration 180 nM, RXRa partner concentration 90 nM). The method, boiled down:
as §1

Assay [8] relates to PPARg:RXRa 270nM:90nM, anti-RXR (NR concentration 270 nM, RXRa partner concentration 90 nM). The method, boiled down:
as §1

Assay [9] has as its system PPARg:RXRa 30nM:10nM, anti-RXR (NR concentration 30 nM, RXRa partner concentration 10 nM). The method, boiled down: as §1
Assay [10] has as its system PPARg:RXRa 90nM:30nM, anti-RXR (NR concentration 90 nM, RXRa partner concentration 30 nM). The method, boiled down: as §1
The test system of assay [11] is PPARg:RXRa DBDmut IVT, anti-RXR (DBD mutation: RXRa K156A/R161A, NR concentration 270 nM, RXRa partner concentration 90 nM). The method, boiled down: as §1
Assay [12] relates to PPARg:RXRa IVT, anti-PPARg (NR concentration 270 nM, RXRa partner concentration 90 nM). The method, boiled down:
as §1

For assay [13], the system named is PPARg DBDmut:RXRa IVT, anti-PPARg (DBD mutation: PPARg1 K132A/R137A, NR concentration 270 nM, RXRa partner concentration 90 nM). The method, boiled down: as §1
The test system of assay [14] is PPARg DBDmut IVT, anti-PPARg (DBD mutation: PPARg1 K132A/R137A, NR concentration 270 nM). The method, boiled down:
as §1

The test system of assay [15] is PPARg homodimer (NR concentration 180 nM). The method, boiled down:
as §1

The test system of assay [16] is PXR:RXRa (NR concentration 270 nM, RXRa partner concentration 90 nM). The method, boiled down:
as §1

Assay [17] has as its system PXR homodimer (NR concentration 270 nM). The method, boiled down: as §1
The test system of assay [18] is RARa:RXR (NR concentration 270 nM, RXRa partner concentration 90 nM). The method, boiled down:
as §1

The subject of assay [19] is RARa homodimer (NR concentration 270 nM). The method, boiled down:
as §1

For assay [20], the system named is RARb:RXRa (NR concentration 270 nM, RXRa partner concentration 90 nM). The method, boiled down: as §1

For the sequence GATACAGGGTCGAGGCCAGAGTACGCGTATTGAT, the PBM binding z-score was 0.882 in assay [1]; 0.531 in assay [2]; -0.581 in assay [3]; 0.3 in [4]; -1.21 in assay [5]; 1.99 in [6]. Besides, the PBM binding z-score in [7] was 1.21; in [8], 0.874; in [9], 0.198; in [10], 0.515; in assay [11], -0.175; in assay [12], 0.711. The PBM binding z-score is -0.769 in assay [13]; -0.92 in assay [14]; 0.109 in [15]; 0.68 in assay [16]; -0.735 in assay [17]; 1.37 in assay [18]. Besides, the values for the PBM binding z-score in assay [19] and in assay [20] were -0.498 and 1.91, respectively.
On to AGTACGAGGGCAATGAGTTGATAGCACGGGTGGC, for which the PBM binding z-score in assay [1] was 0.396; in assay [2], 0.352; in [3] it was -0.477; in assay [4], 0.0796; in assay [5], -0.401; in assay [6] it was 0.795. For the same sequence, the PBM binding z-score in assay [7] was 1.08; in [8] it was 0.242; in assay [9], -0.0294; in assay [10] it was 0.117; in assay [11], 1.59; in assay [12], 1.15. Besides, the PBM binding z-score in assay [13] turned out to be 0.233; in assay [14], 0.248; in assay [15], 0.203; in assay [16], 1.32; in assay [17] it was 5.08; in assay [18], 0.221. Also, the PBM binding z-score in assay [19] stood at 0.00797; in [20], 2.08.
Turning to AGTCAAAGTTCATCTAGGTAACGTACGATATGCT, the PBM binding z-score in assay [1] came out at 6.96; in assay [2], 6.13; in assay [3], 5.65; in [4], 3.91; in assay [5], 1.59; in [6] it was 5.05. In addition, the PBM binding z-score stood at 6.7 in assay [7]; 6.46 in assay [8]; 3.66 in assay [9]; 5.86 in assay [10]; 1.04 in [11]; 4.13 in assay [12]. Further, the PBM binding z-score in [13] was 1.4; in assay [14] it was 2.09; in [15], 2.4; in assay [16], 5.22; in [17], 6.7; in [18] it was 3.95. Also, the figures for the PBM binding z-score in assay [19] and in assay [20] were 1.06 and 5.06, respectively.
Turning to TCATATAGGTAAGGGTGAAAGTCGAACGATATGA, the PBM binding z-score was 0.857 in assay [1]; 0.803 in assay [2]; -0.00999 in assay [3]; 0.694 in assay [4]; -0.563 in assay [5]; 2.47 in assay [6]. Besides, the PBM binding z-score in assay [7] stood at 2.7; in assay [8] it was 3.29; in assay [9], 3.87; in [10], 3.72; in assay [11], 2.65; in assay [12], 2.84. Besides, the PBM binding z-score was 1.53 in assay [13]; 1.28 in [14]; 1.03 in assay [15]; 0.664 in assay [16]; 0.181 in assay [17]; 1.14 in [18]. The PBM binding z-score in assay [19] came out at 0.462; in assay [20], 1.13.
Take ACAGACAGGTGATGAACGTAACTCAGGCTATCAT: the PBM binding z-score was -0.0915 in assay [1]; -0.174 in assay [2]; 0.0611 in assay [3]; -0.231 in [4]; -0.49 in [5]; -0.156 in assay [6]. The PBM binding z-score was 0.922 in [7]; -0.0111 in [8]; 0.477 in [9]; -0.194 in assay [10]; -0.0291 in [11]; 0.144 in assay [12]. Also, the PBM binding z-score in assay [13] is 0.839; in [14], 0.504; in [15] it was -0.201; in assay [16] it was -0.104; in [17], 0.276; in [18] it was -0.047. Besides, the PBM binding z-score was 0.235 in assay [19] and -0.0365 in assay [20].
For CCGATTGGGGCAAAGGTTACCATACTCAGTACGA, the PBM binding z-score was 1.84 in assay [1]; 1.62 in assay [2]; -0.0955 in [3]; 2.33 in assay [4]; -0.878 in assay [5]; 4.89 in assay [6]. Further, the PBM binding z-score turned out to be 8.96 in assay [7]; 8.43 in assay [8]; 7.85 in [9]; 8.46 in assay [10]; 2.91 in assay [11]; 4.24 in assay [12]. For the same sequence, the PBM binding z-score in assay [13] was 0.329; in assay [14], 0.0522; in assay [15] it was 1.15; in [16] it was 2.32; in [17], -0.232; in assay [18], 3.81. Besides, the PBM binding z-score is -0.223 in [19] and 2.31 in assay [20].
